# Source: paper PMC11062922 (Nature Chemical Biology, 2023)
# Like-named read-outs stand apart in the source and are kept apart here.
# Tests used:
# Parameters in all cases: species or system human, MV4-11 + K-562 + COLO205 + SK-N-BE2 + OVCAR-8
# MAPK10 = settings: read-out: apparent Kd, n = 1
# MAPK11 = settings: read-out: apparent Kd, n = 1
# MAPK14 = settings: read-out: apparent Kd, n = 1
# MAPK8 = settings: read-out: apparent Kd; compound concentrations:100 nM and 1000 nM (sheet 'Samples'); n = 1
# MAPK9 = settings: read-out: apparent Kd, n = 1
# NLK = settings: read-out: apparent Kd, n = 1
# PIP4K2C = settings: read-out: apparent Kd; compound concentrations:100 nM and 1000 nM (sheet 'Samples'); n = 1
# MAPKAPK2 = settings: read-out: apparent Kd; compound concentrations: 100 nM and 1000 nM (sheet 'Samples'), CATDS: 0.161840015907707; n = 1
# NQO1 = settings: read-out: apparent Kd; compound concentrations: 100 nM and 1000 nM (sheet 'Samples'), CATDS: 0.141428074132052; n = 1
# MAP2K1 = settings: read-out: apparent Kd; compound concentrations:100 nM and 1000 nM (sheet 'Samples'); n = 1
# PIK3C2A = settings: read-out: apparent Kd; compound concentrations:100 nM and 1000 nM (sheet 'Samples'); n = 1
# PIK3C3 = settings: read-out: apparent Kd; compound concentrations:100 nM and 1000 nM (sheet 'Samples'); n = 1
# PIM2 = settings: read-out: apparent Kd; compound concentrations:100 nM and 1000 nM (sheet 'Samples'); n = 1
# RIOK2 = settings: read-out: apparent Kd, n = 1
# MARK4 = settings: read-out: apparent Kd; compound concentrations: 100 nM and 1000 nM (sheet 'Samples'), CATDS: 0.22058260458437301; n = 1
# PIK3CB = settings: read-out: apparent Kd; compound concentrations: 100 nM and 1000 nM (sheet 'Samples'), CATDS: 0.29379902166128602; n = 1
# [1] = compound concentrations:100 nM and 1000 nM (sheet 'Samples')
smiles,measurement,setting,value
CS(=O)(=O)CCCn1c(=O)c(Oc2ccc(F)cc2F)cc2cnc(NC3CCOCC3)nc21 [RO5033700-000],potency estimated from few doses,MAPK10; [1],93.9 nM
same,potency estimated from few doses,MAPK11; [1],630 nM
same,potency estimated from few doses,MAPK14; [1],7.7 nM
same,potency estimated from few doses,MAPK8,466 nM
same,potency estimated from few doses,MAPK9; [1],110 nM
same,potency estimated from few doses,NLK; [1],202 nM
same,potency estimated from few doses,PIP4K2C,796 nM
Cn1c(=O)c(Sc2ccccc2F)cc2cnc(NC3CCOCC3)nc21 [RO4944065-000],potency estimated from few doses,"MAPK10; compound concentrations: 100 nM and 1000 nM (sheet 'Samples'), CATDS: 0.25998811221784501",524 nM
same,potency estimated from few doses,"MAPK14; compound concentrations: 100 nM and 1000 nM (sheet 'Samples'), CATDS: 0.14533669978761299",1580 nM
same,potency estimated from few doses,"MAPK9; compound concentrations: 100 nM and 1000 nM (sheet 'Samples'), CATDS: 0.21193161628333601",732 nM
same,potency estimated from few doses,MAPKAPK2,1230 nM
same,potency estimated from few doses,"NLK; compound concentrations: 100 nM and 1000 nM (sheet 'Samples'), CATDS: 0.13689405577896799",1840 nM
same,potency estimated from few doses,NQO1,1690 nM
O=C1NC(=O)C(c2ccc(Cl)cc2)=C1Nc1cccc(Cl)c1 [SB-317651],potency estimated from few doses,MAP2K1,1860 nM
same,potency estimated from few doses,PIK3C2A,2450 nM
same,potency estimated from few doses,PIK3C3,1570 nM
same,potency estimated from few doses,PIM2,1320 nM
same,potency estimated from few doses,RIOK2; [1],1500 nM
COC(=O)Nc1nc2ccc(Sc3ccc(NC(=O)Nc4cc(C(F)(F)F)ccc4F)cc3)cc2[nH]1.O=S(=O)(O)O [GW607049C],potency estimated from few doses,"MAPK10; compound concentrations: 100 nM and 1000 nM (sheet 'Samples'), CATDS: 0.243888047714692",1550 nM
same,potency estimated from few doses,MARK4,1930 nM
same,potency estimated from few doses,PIK3CB,1090 nM
same,potency estimated from few doses,"RIOK2; compound concentrations: 100 nM and 1000 nM (sheet 'Samples'), CATDS: 0.25235817930049498",1440 nM
Fc1ccc(Nc2nccc(-c3c(-c4ccc(Cl)cc4)nn4ncccc34)n2)cc1F [GW829058X],potency estimated from few doses,"MAPK10; compound concentrations: 100 nM and 1000 nM (sheet 'Samples'), CATDS: 0.57984182911323701",726 nM
same,potency estimated from few doses,"MAPK14; compound concentrations: 100 nM and 1000 nM (sheet 'Samples'), CATDS: 0.43948476052302998",1280 nM
Nc1c(C(=O)c2cccc(OC[C@H](O)CO)c2)cnn1-c1ccc(F)cc1 [RO3201196-000],potency estimated from few doses,"MAPK11; compound concentrations: 100 nM and 1000 nM (sheet 'Samples'), CATDS: 1",697 nM
